Sampled rows, rich in hits. Any-hit rate of the full collection: about 7.3%.
FLuc modulator – counter-screen for miR-21 project: firefly luciferase inhibitors or activators | Potency, µM (series often up to 57.5 µM), inactives show top-dose activity change, negative = inhibition, most hits filed as inhibitors | AID 588342 | purified FLuc, Km substrates, luminescence inhibition | P08659 | hit rate 6.9% among 360,000;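 further: plate controls were vehicle for no effect and reference inhibitor for full effect; nearly all actives have a fitted effect of over 55% in size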
Target sequence (P08659 whole entry, looked up): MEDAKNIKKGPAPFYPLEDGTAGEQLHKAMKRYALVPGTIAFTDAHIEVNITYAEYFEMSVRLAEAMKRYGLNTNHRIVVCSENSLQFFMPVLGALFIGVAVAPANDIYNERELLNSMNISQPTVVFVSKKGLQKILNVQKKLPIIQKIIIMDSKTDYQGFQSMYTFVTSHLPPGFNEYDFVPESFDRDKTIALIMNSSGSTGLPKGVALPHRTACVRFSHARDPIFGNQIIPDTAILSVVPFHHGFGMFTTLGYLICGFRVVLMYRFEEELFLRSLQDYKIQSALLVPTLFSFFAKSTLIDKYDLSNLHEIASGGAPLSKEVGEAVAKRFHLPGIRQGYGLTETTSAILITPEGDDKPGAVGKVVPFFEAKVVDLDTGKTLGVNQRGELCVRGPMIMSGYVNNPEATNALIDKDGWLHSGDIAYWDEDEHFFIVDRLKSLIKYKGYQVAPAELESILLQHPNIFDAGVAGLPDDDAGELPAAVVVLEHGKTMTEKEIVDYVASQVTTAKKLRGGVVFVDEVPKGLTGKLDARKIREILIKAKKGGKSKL
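Biochemical qHTS of compounds, final roughly 60 µM downward over six points, against 10 nM purified firefly luciferase using Km concentrations of substrates (10 uM D-luciferin, 10 uM ATP) in Tris acetate pH 7.5 buffer; luminescence output.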
p53 reactivation – re-activators of mutant p53; H1299 p53-A138V BP100-luciferase reporter, luminescence, 24 h; Potency, µM (highest dose often 92.2 µM), for the others: at the top dose activity change, positive = activation, most hits filed as activators; hit rate 0.063% among 320,000; AID 504706; further: % of control where 0% means no effect; nearly all actives have a fitted effect of over 45% in size
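p53-null H1299 cells stably carrying temperature-sensitive p53-A138V and a BP100-luciferase reporter were pinned with compounds (4-point, 1:5 series) and held 24 hrs at 37 deg C. Luminescence was read 10 min after detection reagent.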
ELG1 genotox – inducers of genotoxicity in HEK293T ELG1-luciferase cells. HEK293T ELG1-luciferase reporter, luminescence, 16 h. Potency, µM (series often up to 46 µM), for inactives: at the top dose activity change, positive = activation, hits mostly activators. hit rate 1.3% among 330,000; further: % of control where 0% means no effect; nearly all actives have a fitted effect of over 60% in size
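Step 1: seed 2,000 HEK293T ELG1-luciferase cells per well. Step 2: add compound or DMSO, incubate 16 hr at 37 °C. Step 3: ONE-Glo, 30 min at room temperature, read luminescence.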
SMN2 splice up – SMN2 splice variant enhancement. hit rate 2.8% among 210,000. AID 1458. Potency, µM (series often up to 46.1 µM), without a hit: at the top dose activity change, positive = activation, most hits filed as activators. HEK293 SMN2-luciferase splicing reporter, luminescence, 30-36 h; further: % of control where 0% means no effect; nearly all actives have a fitted effect of over 55% in size
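qHTS luciferase splicing reporter: luminescence rises when SMN2 exon 7 is included in transfected HEK293 cells. Compound exposure lasted 30-36 h at 37C, with 4.5 mM final sodium butyrate as control, followed by a ONE-Glo read.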
Rab9 promoter act – Rab9 promoter activation; Huh7 Rab9 promoter-luciferase reporter, luminescence, 24 h; Potency, µM (titrated, usually from 9.22 µM), without a hit: top-dose activation, negative = inhibition, actives largely listed as activators; hit rate 2.8% among 320,000; AID 485297; further: % of control where 0% means no effect; nearly all actives have a fitted effect of over 60% in size
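Using Huh7 cells stably transfected with Rab9 promoter–luciferase, compounds were incubated 24 h at 37 °C, 5% CO2; luciferase luminescence was read 10 min after reagent addition.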
NPC1 promoter act – activates the NPC1 promoter | Huh7 NPC1 promoter luciferase reporter, 24 h | Potency, µM (highest dose often 9.22 µM), for the others: at the top dose activation, hits mostly activators | hit rate 2.4% among 320,000; further: % of control where 0% means no effect; nearly all actives have a fitted effect of over 60% in size
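Luminescence from an NPC1 promoter-driven luciferase reporter in stably transfected Huh7 cells was measured after 24 h compound treatment at 37 °C, followed by 10 min ambient incubation with luciferase detection reagent.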
* marks the source's active call; other numbers are inactive results; ? = inconclusive; / = not tested or not shown; [ ] = dose if it differs, or a comment. The call rests on the fitted dose curve; in most records, active means well fitted curve in the direction sought with a large enough effect; inconclusive means small, poorly fitted or top-dose-only effect, or another doubt; inactive means no such curve, though single readings can be large; an effect the other way counts as inactive or inconclusive. Potency means the concentration at half of the fitted maximal effect.

SMILES	FLuc modulator	p53 reactivation	ELG1 genotox	SMN2 splice up	Rab9 promoter act	NPC1 promoter act
Cc1cc(-n2c(C)cc(C(=O)COc3ccc(F)c(F)c3)c2C)no1	17µM*	?	9%	/	?	28%
Cc1ccc(S(=O)(=O)Nc2ccc(N3CCOCC3)nc2)cc1	2%	1%	2%	-5%	-5%	-4%
COc1ccc(C2CC(c3ccc4ccccc4c3OC(C)=O)=NN2C(C)=O)cc1 (stereo unspecified)	-1%	?	?	/	4µM*	4µM*
CN(CC(=O)Nc1ccccc1Cl)C(=O)c1cccc(S(=O)(=O)N2CCN(c3ccc(F)cc3)CC2)c1	3.4µM*	?	1.8µM*	/	2.2µM*	1.4µM*
COc1cc(S(=O)(=O)NCCc2c(C)[nH]c3ccccc23)c(C)cc1C	1%	/	/	-4%	/	/
Cc1ccccc1/C=C\c1nc2ccccc2c(=O)[nH]1	1.9µM*	?	18µM*	10µM*	0.56µM*	?
CC(NC(=O)CSc1ncccc1C(=O)O)C1CC2CCC1C2 (stereo unspecified)	4%	-4%	-2%	/	-2%	0%
Oc1ccccc1/C=N/NC(=S)NC1CC2CC1C1C=CCC21 (stereo unspecified)	5.4µM*	?	?	/	?	17%
O=C(Nc1cc2c(cc1Cl)OCCCO2)c1ccc(F)cc1	12µM*	?	?	7.9µM*	2.8µM*	?
Cc1ccc(-n2[nH]c(C)c(/C=N/Nc3ccc([N+](=O)[O-])cc3[N+](=O)[O-])c2=O)cc1	19µM*	-17%	-11%	-63%	-11%	-8%
CC(C)=CC(=O)Nc1ccccc1C(N)=O	-4%	3%	-6%	-8%	10%	0%
C=CCn1c(NC(=O)c2ccc(C)cc2)nc2ccccc21	?	/	?	/	?	2.8µM*
Cc1ccc2c(c1)C(N1CCCC1=O)CC(c1ccco1)N2 (stereo unspecified)	1.2µM*	44%	?	13µM*	2.2µM*	3.2µM*
COc1ccc2oc(C(=O)OCC(=O)NCCc3ccccc3)c(C)c2c1	-3%	4%	17%	/	10%	0%
Cc1nn(CCCC(=O)Nc2cccc(F)c2)c(=O)c2c1sc1ccccc12	15µM*	/	/	/	/	/
COc1ccc(NC(=O)c2cccnc2)c([N+](=O)[O-])c1	-6%	22%	0%	10%	-27%	-35%
Cc1ccc(C)c(NC(=O)Cn2c(=O)n(CCC(C)C)c(=O)c3cccnc32)c1	0%	/	/	7%	/	/
CN(c1ccc(O)cc1)c1nc(-c2ccccc2)cs1	?	?	?	?	?	2.2µM*
O=C(O)c1cccc(N/N=C/c2cccs2)c1	0.43µM*	-4%	?	0.14µM*	?	?
CCCCc1nc2cc(C(=O)N3CCCC(OCCC)C3)ccc2o1 (stereo unspecified)	17µM*	14%	?	/	?	?
Cc1cccc(/C=C(\C#N)C(=O)Nc2ccccn2)c1	?	4%	2%	/	1%	-1%
COc1ccc(NCc2cc3ccc(OC)cc3n(CC(=O)Nc3cccc(OC)c3)c2=O)cc1	-6%	/	/	/	/	/
O=C1/C(=C/c2ccccc2Cl)SC(=S)N1CCC(=O)N1CCCCC1CCO (stereo unspecified)	?	-7%	-8%	/	-5%	-8%
O=C(Cn1ncc2c3ccccc3n(Cc3cccc(Cl)c3)c2c1=O)NCCCN1CCCCC1	-2%	/	/	7%	/	/
O/N=C/c1cn(-c2ccccc2)nc1-c1ccc2c(c1)OCCO2	?	-4%	9%	13%	10%	13%
COC(=O)c1cccc(N(CC(=O)NC2CCCC2)C(=O)CCC(=O)Nc2cc(C)on2)c1	2%	4%	-1%	/	-2%	1%
COC(=O)c1ccccc1N1C(=O)C2C(C1=O)C1C=CC2C12CC2 (stereo unspecified)	5%	-7%	1%	7%	3%	-1%
